Mtb BioA inh – M. tuberculosis BioA enzyme inhibitors, primary screen, biochemical, plate reader, single point, HTS. hit rate 0.096% among 360,000. 7,8-diaminopelargonic acid synthase BioA (Mycobacterium tuberculosis). purified M. tuberculosis BioA enzyme. inhibition, % at 9.99 µM; in the data active = inhibition above about 40%; inconclusive = no clear call, values can overlap the other calls
GDH-TPI counter – GDH-TPI coupling enzyme inhibitors, primary screen, artefact control for M. tuberculosis FBA inhibitor project, biochemical, absorbance, full deck; GDH-TPI coupled enzyme counterscreen, NADH absorbance; inhibition, % at 4.8 µM; hit rate 1.2% among 360,000; in the data active = inhibition above about 30%;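 also: 0% = DMSO wells and 100% = wells lacking the enzyme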
FadD28 binding – inhibitors of FadD28 bisubstrate probe binding, primary screen, biochemical, fluorescence polarization, single point; hit rate 0.22% among 360,000; Mycobacterium tuberculosis FadD28 fatty-acid-AMP ligase; inhibition, % at 12.5 µM; AID 588549, 2011; in the data active = inhibition above about 8.5%, passing the limit was not always enough; inconclusive = no clear call, values can overlap the other calls
SARS 3CLpro inh – SARS-CoV 3CLpro protease inhibitors, primary screen, biochemical, quenched FRET. recombinant SARS-CoV 3CLpro, quenched FRET peptide cleavage. inhibition, % at 6 µM. hit rate 0.14% among 290,000; in the data active = inhibition above about 12%
FBA Mtb inh – Mtb FBA enzyme inhibitors, primary screen, biochemical, fluorescence, strain H37Rv; inhibition, % at 1 µM; hit rate 2.3% among 360,000; purified M. tuberculosis FBA, fluorescence read-out; in the data active = inhibition above about 27%;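 also: 0% = vehicle and 100% = reference inhibitor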
Target sequence (P9WQA3 whole entry, looked up): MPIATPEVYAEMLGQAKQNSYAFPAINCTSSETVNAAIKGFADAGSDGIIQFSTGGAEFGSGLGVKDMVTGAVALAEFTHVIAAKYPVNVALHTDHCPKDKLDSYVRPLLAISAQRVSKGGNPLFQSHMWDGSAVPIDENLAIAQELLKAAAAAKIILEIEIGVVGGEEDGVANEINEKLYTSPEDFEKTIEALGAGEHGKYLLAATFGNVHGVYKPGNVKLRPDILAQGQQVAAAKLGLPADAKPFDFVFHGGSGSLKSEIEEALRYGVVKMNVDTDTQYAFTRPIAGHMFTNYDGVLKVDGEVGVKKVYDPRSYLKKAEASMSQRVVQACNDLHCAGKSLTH
Starred values were filed as active, the others as inactive; ? = inconclusive; / = no result shown; + = active, no number. Sampled rows, rich in hits. Any-hit rate of the full collection: about 3.1%.

SMILES | Mtb BioA inh | GDH-TPI counter | FadD28 binding | SARS 3CLpro inh | FBA Mtb inh
CC(=O)N(C)C[C@H]1Oc2ncc(C#Cc3ccccc3)cc2C(=O)N([C@@H](C)CO)C[C@H]1C | -1.6 | / | / | / | /
CCOC(=O)CNC(=O)N1Cc2cc(-c3cccc(F)c3)ccc2-n2nncc2C1 | 4.2 | / | -11.0 | / | -2.4
Cc1noc(/C=C/N(C)C)c1S(=O)(=O)N1CCC(C(=O)Nc2ccc(Cl)cc2)CC1 | 0.5 | 27.8 | -0.6 | 0.5 | 0.1
O=C(N/N=C/c1ccc(N2CCOCC2)cc1)c1ccc(O)cc1 | -1.0 | 66.2* | -2.8 | 3.1 | 3.6
CCN(CC)c1ccc2c(-c3ccc(S(=O)(=O)O)cc3S(=O)(=O)[O-])c3ccc(=[N+](CC)CC)cc-3oc2c1 | -78.3 | 15.0 | 135.4* | -496.3 | 0.0
Cc1nc(NC(=O)c2ccc(Br)s2)sc1C(=O)N(C)C | / | 34.7* | -0.4 | 4.3 | 0.2
Fc1cnc(N2CCOCC2)nc1N1CCc2ccccc21 | 8.7 | 29.0 | -1.8 | -2.2 | -1.9
CCOC(=O)c1sc(=S)n(C)c1NC(=O)c1ccc(C(C)(C)C)cc1 | 3.4 | 40.7* | -3.3 | 3.7 | -0.2
CCc1cc(=O)oc2cc(OC(=O)CN3C(=O)NC4(CCCC4)C3=O)ccc12 | 0.0 | 18.9 | -1.4 | -1.6 | +
C[C@@H]1CN([C@H](C)CO)C(=O)c2cc(NC(=O)CCCN(C)C)ccc2O[C@@H](C)CCCCO[C@@H]1CN(C)CC1CCCCC1 | -0.8 | / | / | / | /
Cc1ccc(-n2ccc(=O)c(C(=O)Nc3ccc(S(=O)(=O)Nc4nccc(C)n4)cc3)n2)cc1 | -1.2 | 35.3* | 0.8 | -1.9 | -3.8
COc1ccc2[nH]c3c(c2c1)CC(C)NC3=O (stereo not given) | -0.4 | 14.7 | -3.0 | 1.8 | 121.4*
C[C@H]1CN([C@@H](C)CO)S(=O)(=O)c2ccc(-c3cccc(C(=O)N(C)C)c3)cc2O[C@H]1CN(C)C(=O)Cc1ccccn1 | 5.3 | / | / | / | /
Cc1ccccc1-c1nnc(NC(=O)c2ccc(N3C(=O)CCC3=O)cc2)s1 | -2.2 | 32.7* | -0.4 | 2.7 | 3.9
COc1cc(C2NC(C(=O)O)Cc3c2[nH]c2ccccc32)cc(OC)c1OC (stereo not given) | -0.7 | 17.5 | 0.5 | -0.5 | 9.2
COC(=O)c1nn(-c2ccc3c(c2)OCO3)cc1O | / | 0.3 | -0.8 | -0.6 | 26.3
Oc1ccc(/C=N/NC(=S)NC2CC3CCC2C3)cc1 (stereo not given) | 0.0 | 60.5* | -0.1 | 3.6 | -0.8
CCN1C2=C(C(=O)CCC2)C(c2ccc(O)c(Br)c2)C2=C1CCCC2=O | -2.3 | 10.9 | -2.8 | 0.3 | 4.6
CCn1c(=O)c2cc(C(=O)N(C)c3ccccc3F)sc2c2ccccc21 | -1.9 | 13.8 | -16.1 | 0.2 | 1.8
C[C@@H]1CCCCO[C@@H](CN(C)C(=O)CCC(F)(F)F)[C@H](C)CN([C@@H](C)CO)C(=O)c2cc(NC(=O)CCC(F)(F)F)ccc2O1 | -1.5 | / | / | / | /
COc1ccc(S(=O)(=O)Nc2ccc3c(c2)C(=O)N([C@H](C)CO)C[C@@H](C)[C@@H](CN(C)Cc2ccc4c(c2)OCO4)O3)cc1 | 3.1 | / | / | / | /
COc1cccc(S(=O)(=O)N[C@@H]2CC[C@H](CCn3cc(-c4ccccc4OC)nn3)O[C@H]2CO)c1 | 1.3 | / | / | / | /
Cc1noc(C)c1S(=O)(=O)Nc1cccc2c1O[C@@H](CN(C)C(=O)NC1CCCCC1)[C@@H](C)CN([C@@H](C)CO)C2=O | -0.7 | / | / | / | /
CCCN1C[C@H](C)[C@H](OC)CN(C)C(=O)c2cc(NC(=O)COC)ccc2OC[C@@H]1C | -0.2 | / | / | / | /
COc1ccccc1-c1cc(C(F)(F)F)nc(NCc2ccco2)n1 | -0.6 | 15.1 | 0.7 | 3.5 | 5.1
CC(C)(C)C1CCC(=NNc2nc3ccccc3[nH]2)CC1 (stereo not given) | / | 10.2 | -3.6 | 0.9 | 1.0
CCOc1ccc(/C=C(\C#N)C(=O)c2c(C)[nH]c3ccccc23)cc1OC | 2.0 | 12.6 | -4.6 | -2.1 | 0.0

Compound activity from PubChem.
